Source: the supplement of paper PMC10849652
Of roughly 7,900 targets only a part is listed; those with a hit were picked by preference. About 0.6% of all pairs of compound and target were hits.

Key:
Test in all cases: log2 fold change, soluble protein after heating vs DMSO (PISA); higher = thermal stabilisation; K562 cells, 10 uM, 30 min; active = over 0.2 and 3.5 SD of the protein, either way, in both replicates (recomputed)
erlotinib = compound: C#Cc1cccc(Nc2ncnc3cc(OCCOC)c(OCCOC)cc23)c1 [erlotinib]
How it was run: (§1)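 Aliquots of K562 cells (2×10^6 cells/mL) treated with 10 μM compound for 30 min were heated for 3 min over 48°C-58°C. After pooling and extraction in PBS with 0.5% NP-40 at 4°C, soluble protein from a 21,000xg, 90 min spin was quantified by TMTpro 16plex LC-MS/MS with channel sums equalised. Thermal stability is expressed against control samples, from duplicates, as a log2 fold change.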

[1] = compound: C/C(=N\NC(=O)C1=CC(=CC=C1)S(=O)(=O)N2CCOCC2)/C3=C(C=CC(=C3)Cl)O
How it was run: as §1

[2] = compound: C1=CC(=C(C=C1Cl)C2=NC3=NC=CN=C3C(=N2)NC4=CC=NC=C4)F
How it was run: as §1

[3] = compound: C1=CC(=CC=C1C2=NC3=C(N2)C=C(C=C3)C(=O)N)OC4=CC=C(C=C4)Cl
How it was run: as §1

[4] = compound: C1=CC2=C(C=CC(=C2)/C=C\3/C(=O)NC(=NCC4=CC=CS4)S3)N=C1
How it was run: as §1

[5] = compound: C1=CC2=NC=CN=C2C=C1/C=C/3\C(=O)NC(=O)S3
How it was run: as §1

[6] = compound: C1=CC=C(C=C1)C2=NC(=C(N2)C3=CC=NC=C3)C4=CC(=C(C=C4)Cl)O
How it was run: as §1

[7] = compound: C1=CC=C2C(=C1)C3=NNC4=CC=CC(=C43)C2=O
How it was run: as §1

[8] = compound: C1CCN(C1)C(=O)NC2=CC=CC(=C2)NC3=NC=C(C(=N3)NCCC4=CN=CN4)Br
How it was run: as §1

[9] = compound: C1CN(CCC1(CC2=CC=C(C=C2)Cl)N)C3=NC=NC4=C3C=CN4
How it was run: as §1

IRAK-1-4 Inhibitor I = compound: C1COCCN1CCN2C3=CC=CC=C3N=C2NC(=O)C4=CC(=CC=C4)[N+](=O)[O-] [IRAK-1-4 Inhibitor I]
How it was run: as §1

ibrutinib = compound: C=CC(=O)N1CCC[C@@H](n2nc(-c3ccc(Oc4ccccc4)cc3)c3c(N)ncnc32)C1 [ibrutinib]
How it was run: as §1

[10] = compound: CC(=O)c1cnc2ccc(-c3cc(Cl)c(O)c(Cl)c3)nc2c1N[C@H]1CC[C@H](CN(C)C)CC1
How it was run: as §1

ralimetinib = compound: CC(C)(C)Cn1c(N)nc2ccc(-c3[nH]c(C(C)(C)C)nc3-c3ccc(F)cc3)nc21 [ralimetinib]
How it was run: as §1

[11] = compound: CC(C)(O)CC(=O)NCCn1ccc2ncnc(Nc3ccc(Oc4cccc(C(F)(F)F)c4)c(Cl)c3)c21
How it was run: as §1

[12] = compound: CC(C)C1=C2N=C(C=C(N2N=C1)NCC3=CC=CC=C3)NCCCCCCN
How it was run: as §1

[13] = compound: CC(C)C[C@@H](C=O)NC(=O)[C@H](CC(C)C)NC(=O)[C@H](CC(C)C)NC(=O)OCc1ccccc1
How it was run: as §1

pinometostat = compound: CC(C)N(C[C@H]1O[C@@H](n2cnc3c(N)ncnc32)[C@H](O)[C@@H]1O)[C@H]1C[C@@H](CCc2nc3cc(C(C)(C)C)ccc3[nH]2)C1 [pinometostat]
How it was run: as §1

[14] = compound: CC1=C(C(CC(=O)N1)C2=CC=C(C=C2)C(F)(F)F)C(=O)NC3=C(C=C4C(=C3)C=NN4)F
How it was run: as §1

[15] = compound: CC1=C(C2=C(C=C1)C(=O)C3=CC=CC=C3N2CCCN)C
How it was run: as §1

Measured: log2 fold change

ARFIP1 (UniProt P53367)
Sequence of UniProt P53367 (P53367 whole entry, looked up): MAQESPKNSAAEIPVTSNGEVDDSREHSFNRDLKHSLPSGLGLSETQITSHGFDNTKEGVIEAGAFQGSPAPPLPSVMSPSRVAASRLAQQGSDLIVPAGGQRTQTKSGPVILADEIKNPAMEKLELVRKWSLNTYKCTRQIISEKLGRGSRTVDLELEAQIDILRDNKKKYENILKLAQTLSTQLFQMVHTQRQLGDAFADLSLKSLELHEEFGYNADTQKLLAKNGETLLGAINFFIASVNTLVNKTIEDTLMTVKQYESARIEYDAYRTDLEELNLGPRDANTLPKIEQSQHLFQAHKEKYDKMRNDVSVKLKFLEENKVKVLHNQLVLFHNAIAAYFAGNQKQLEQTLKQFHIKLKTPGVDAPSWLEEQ
inactive: erlotinib 0.217 | [1] -0.121 | [2] 0.087 | [3] 0.094 | [4] 0.115 | [5] 0.62 | [6] -0.126 | [7] -0.013 | [8] 0 | [9] 0.044 | IRAK-1-4 Inhibitor I -0.034 | ibrutinib -0.117 | [10] -0.075 | ralimetinib -0.104 | [11] -0.031 | [12] -0.011 | [13] -0.029 | pinometostat 0.006 | [14] 0.014 | [15] 0.164

ARF4 (UniProt P18085)
Sequence of UniProt P18085 (P18085 whole entry, looked up): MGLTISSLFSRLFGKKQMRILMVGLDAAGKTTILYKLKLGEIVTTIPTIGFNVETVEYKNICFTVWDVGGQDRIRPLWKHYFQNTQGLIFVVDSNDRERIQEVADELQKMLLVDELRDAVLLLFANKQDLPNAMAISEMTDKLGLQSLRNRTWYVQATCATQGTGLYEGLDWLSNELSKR
inactive: erlotinib -0.029 | [1] 0.033 | [2] 0.093 | [3] -0.007 | [4] 0.006 | [5] -0.016 | [6] 0.093 | [7] 0.039 | [8] -0.015 | [9] -0.021 | IRAK-1-4 Inhibitor I 0.072 | ibrutinib 0.003 | [10] -0.027 | ralimetinib -0.019 | [11] -0.103 | [12] 0.117 | [13] -0.032 | pinometostat -0.042 | [14] -0.071 | [15] 0.128

AP2B1 isoform 2 (UniProt P63010)
inactive: erlotinib -0.021 | [1] 0.017 | [2] -0.01 | [3] 0.003 | [4] 0.004 | [5] -0.009 | [6] -0.004 | [7] -0.158 | [9] -0.003 | IRAK-1-4 Inhibitor I -0.002 | ibrutinib 0.025 | [10] -0.034 | ralimetinib 0 | [11] 0.008 | [12] 0.029 | [13] 0.005 | pinometostat 0.011 | [14] 0.027 | [15] 0.035
active: [8] -0.225

ADD3 (UniProt Q9UEY8)
inactive: erlotinib 0.018 | [1] 0 | [2] -0.008 | [3] 0.025 | [4] 0.02 | [5] 0.013 | [6] -0.025 | [7] -0.024 | [8] -0.015 | [9] 0.031 | IRAK-1-4 Inhibitor I 0.063 | ibrutinib 0.025 | ralimetinib -0.011 | [11] 0.008 | [12] 0.097 | [13] 0.018 | pinometostat -0.034 | [14] 0.019 | [15] 0.014
active: [10] -0.29

AGO1 (UniProt Q9UL18)
inactive: erlotinib 0.031 | [1] -0.061 | [2] 0.05 | [3] -0.091 | [4] 0.032 | [5] 0.005 | [6] 0.01 | [7] -0.08 | [8] -0.008 | [9] 0.046 | IRAK-1-4 Inhibitor I 0.02 | ibrutinib 0.05 | [10] 0.019 | ralimetinib -0.023 | [11] -0.001 | [12] -0.01 | [13] 0.07 | pinometostat 0.061 | [14] 0.144 | [15] 0.076

ARMC10 (UniProt Q8N2F6)
inactive: erlotinib -0.021 | [1] 0.044 | [2] -0.092 | [3] -0.066 | [4] 0.005 | [5] 0.006 | [6] -0.034 | [7] 0.016 | [8] 0.003 | [9] -0.023 | IRAK-1-4 Inhibitor I 0.001 | ibrutinib -0.018 | [10] -0.035 | ralimetinib -0.003 | [11] -0.029 | [12] 0.005 | [13] 0.034 | pinometostat 0.033 | [14] 0.003 | [15] 0

ATP13A2 (UniProt Q9NQ11)
Sequence of UniProt Q9NQ11 (Q9NQ11 whole entry, looked up): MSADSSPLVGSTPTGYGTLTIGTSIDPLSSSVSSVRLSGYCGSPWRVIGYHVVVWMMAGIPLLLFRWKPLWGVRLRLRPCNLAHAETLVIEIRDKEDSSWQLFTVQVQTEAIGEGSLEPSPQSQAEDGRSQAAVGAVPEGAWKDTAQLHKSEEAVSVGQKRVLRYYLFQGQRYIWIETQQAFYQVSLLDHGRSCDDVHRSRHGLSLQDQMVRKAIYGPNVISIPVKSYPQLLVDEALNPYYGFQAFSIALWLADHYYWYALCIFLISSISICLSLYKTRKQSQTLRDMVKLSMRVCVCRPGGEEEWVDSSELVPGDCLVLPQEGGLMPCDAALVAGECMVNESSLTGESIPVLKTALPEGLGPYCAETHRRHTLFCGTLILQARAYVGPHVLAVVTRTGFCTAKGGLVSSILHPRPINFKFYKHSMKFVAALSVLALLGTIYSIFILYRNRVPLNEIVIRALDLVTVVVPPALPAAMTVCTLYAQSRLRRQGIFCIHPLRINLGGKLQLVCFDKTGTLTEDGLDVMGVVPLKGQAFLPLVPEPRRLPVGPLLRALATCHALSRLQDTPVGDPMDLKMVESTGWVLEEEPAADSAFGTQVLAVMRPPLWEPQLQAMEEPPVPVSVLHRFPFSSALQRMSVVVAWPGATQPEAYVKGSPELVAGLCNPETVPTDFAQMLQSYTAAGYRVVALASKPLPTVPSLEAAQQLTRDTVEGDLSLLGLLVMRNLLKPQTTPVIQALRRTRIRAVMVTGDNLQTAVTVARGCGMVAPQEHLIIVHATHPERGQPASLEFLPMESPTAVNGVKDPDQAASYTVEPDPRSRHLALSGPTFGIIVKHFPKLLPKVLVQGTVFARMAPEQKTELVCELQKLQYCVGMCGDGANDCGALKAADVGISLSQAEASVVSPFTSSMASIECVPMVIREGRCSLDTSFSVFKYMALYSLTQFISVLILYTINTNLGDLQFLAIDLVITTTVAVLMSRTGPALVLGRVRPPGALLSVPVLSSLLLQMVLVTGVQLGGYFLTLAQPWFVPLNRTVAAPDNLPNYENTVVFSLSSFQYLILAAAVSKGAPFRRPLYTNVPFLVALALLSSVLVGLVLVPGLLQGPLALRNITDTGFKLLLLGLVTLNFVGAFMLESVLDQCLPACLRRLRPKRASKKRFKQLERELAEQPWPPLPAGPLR
inactive: erlotinib 0.047 | [1] 0.012 | [2] 0.011 | [3] 0.096 | [4] 0.024 | [5] 0.099 | [6] 0.01 | [7] -0.042 | [8] 0.035 | [9] 0.082 | IRAK-1-4 Inhibitor I 0.04 | ibrutinib 0.074 | [10] 0.007 | ralimetinib -0.033 | [11] -0.03 | [13] 0.011 | pinometostat 0.063 | [14] 0.044 | [15] 0.181
active: [12] -0.511

ALDH1B1 (UniProt P30837)
inactive: erlotinib 0 | [1] 0.073 | [2] 0.066 | [3] 0.081 | [4] 0.062 | [5] -0.009 | [6] 0.044 | [7] 0.065 | [8] -0.028 | [9] 0.043 | IRAK-1-4 Inhibitor I 0.051 | ibrutinib 0.031 | [10] -0.009 | ralimetinib -0.004 | [11] -0.072 | [12] 0.132 | [13] -0.01 | pinometostat -0.022 | [14] -0.054 | [15] 0.221

AP2A2 isoform 2 (UniProt O94973)
inactive: erlotinib 0.007 | [1] 0.014 | [2] -0.004 | [3] -0.012 | [4] 0.007 | [5] 0.004 | [6] 0.072 | [7] -0.118 | [9] 0.028 | IRAK-1-4 Inhibitor I -0.003 | ibrutinib -0.015 | [10] 0.008 | ralimetinib 0.006 | [11] 0.033 | [12] 0.019 | [13] 0.032 | pinometostat 0.025 | [14] -0.02 | [15] 0.107
active: [8] -0.284

ANKRD29 (UniProt Q8N6D5)
Sequence of UniProt Q8N6D5 (Q8N6D5 whole entry, looked up): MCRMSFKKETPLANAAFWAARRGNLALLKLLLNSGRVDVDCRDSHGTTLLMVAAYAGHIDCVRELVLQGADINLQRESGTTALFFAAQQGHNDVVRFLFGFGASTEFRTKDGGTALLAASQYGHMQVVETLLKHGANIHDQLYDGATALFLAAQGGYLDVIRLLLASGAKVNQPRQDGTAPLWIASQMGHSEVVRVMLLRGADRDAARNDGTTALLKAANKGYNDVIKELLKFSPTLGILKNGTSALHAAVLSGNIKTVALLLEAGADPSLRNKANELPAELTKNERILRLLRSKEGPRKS
active: [1] -0.445
inactive: erlotinib 0.243 | [2] 0.083 | [3] -0.021 | [4] 0.223 | [5] -0.015 | [6] -0.046 | [7] 0.098 | [8] -0.025 | [9] 0.096 | IRAK-1-4 Inhibitor I -0.001 | ibrutinib -0.18 | [10] 0.026 | ralimetinib -0.057 | [11] -0.15 | [12] 0.007 | [13] -0.153 | pinometostat -0.012 | [14] 0.009 | [15] 0.024

B4GALNT1 (UniProt Q00973)
Sequence of UniProt Q00973 (Q00973 whole entry, looked up): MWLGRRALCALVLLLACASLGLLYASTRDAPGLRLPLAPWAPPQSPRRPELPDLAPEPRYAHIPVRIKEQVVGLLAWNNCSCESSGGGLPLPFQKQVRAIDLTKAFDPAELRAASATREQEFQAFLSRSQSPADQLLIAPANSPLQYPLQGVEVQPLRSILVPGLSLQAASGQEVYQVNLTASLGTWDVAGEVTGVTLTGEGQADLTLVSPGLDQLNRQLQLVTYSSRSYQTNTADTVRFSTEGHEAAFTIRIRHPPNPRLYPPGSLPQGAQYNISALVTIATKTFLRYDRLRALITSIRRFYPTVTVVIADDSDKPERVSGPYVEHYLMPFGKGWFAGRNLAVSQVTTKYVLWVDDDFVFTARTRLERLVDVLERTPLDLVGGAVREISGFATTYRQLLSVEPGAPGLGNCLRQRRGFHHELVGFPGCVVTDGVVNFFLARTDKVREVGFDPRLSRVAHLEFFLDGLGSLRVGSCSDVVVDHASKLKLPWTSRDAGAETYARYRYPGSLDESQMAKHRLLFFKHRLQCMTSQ
inactive: erlotinib -0.176 | [1] -0.006 | [2] 0.029 | [3] 0.101 | [4] 0.124 | [5] -0.038 | [6] -0.073 | [7] -0.189 | [8] 0.069 | [9] -0.141 | IRAK-1-4 Inhibitor I 0.01 | ibrutinib -0.159 | [10] -0.188 | ralimetinib -0.129 | [11] 0.017 | [12] 0.038 | [13] 0.052 | pinometostat -0.101 | [14] -0.119 | [15] 0.057

BRIP1 (UniProt Q9BX63)
Sequence of UniProt Q9BX63 (Q9BX63 whole entry, looked up): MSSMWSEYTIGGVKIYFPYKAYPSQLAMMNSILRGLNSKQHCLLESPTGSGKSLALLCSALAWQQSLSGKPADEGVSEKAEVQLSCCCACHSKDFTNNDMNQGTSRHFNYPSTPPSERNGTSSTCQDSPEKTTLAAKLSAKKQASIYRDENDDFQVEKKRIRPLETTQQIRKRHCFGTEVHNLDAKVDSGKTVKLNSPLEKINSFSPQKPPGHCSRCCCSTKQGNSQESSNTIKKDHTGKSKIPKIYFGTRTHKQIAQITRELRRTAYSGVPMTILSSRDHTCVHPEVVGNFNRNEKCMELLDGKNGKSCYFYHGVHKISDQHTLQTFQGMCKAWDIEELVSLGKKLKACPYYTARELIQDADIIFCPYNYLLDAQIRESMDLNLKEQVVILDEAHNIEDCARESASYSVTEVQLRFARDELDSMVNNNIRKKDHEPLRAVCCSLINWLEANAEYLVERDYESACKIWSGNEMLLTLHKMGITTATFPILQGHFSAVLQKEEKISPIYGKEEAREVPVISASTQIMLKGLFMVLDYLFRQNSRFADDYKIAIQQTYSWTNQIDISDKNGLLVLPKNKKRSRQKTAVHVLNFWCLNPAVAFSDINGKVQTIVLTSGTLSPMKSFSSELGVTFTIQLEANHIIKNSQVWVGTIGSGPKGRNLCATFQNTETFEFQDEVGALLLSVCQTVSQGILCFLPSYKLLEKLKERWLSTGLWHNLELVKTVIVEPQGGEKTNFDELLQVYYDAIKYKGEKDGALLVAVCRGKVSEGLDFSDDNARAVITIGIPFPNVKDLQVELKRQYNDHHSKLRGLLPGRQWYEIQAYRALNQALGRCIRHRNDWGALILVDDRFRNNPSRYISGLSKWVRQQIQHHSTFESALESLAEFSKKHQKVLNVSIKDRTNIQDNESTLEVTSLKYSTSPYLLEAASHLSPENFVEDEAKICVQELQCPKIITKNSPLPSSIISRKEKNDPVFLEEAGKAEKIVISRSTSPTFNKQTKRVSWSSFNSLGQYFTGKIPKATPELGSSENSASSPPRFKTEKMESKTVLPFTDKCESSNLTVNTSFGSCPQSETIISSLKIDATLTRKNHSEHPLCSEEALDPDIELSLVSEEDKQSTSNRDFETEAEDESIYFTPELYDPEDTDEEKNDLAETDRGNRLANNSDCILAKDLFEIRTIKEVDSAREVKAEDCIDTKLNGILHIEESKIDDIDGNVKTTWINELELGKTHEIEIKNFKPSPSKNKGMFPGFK
active: [15] 0.333
inactive: erlotinib -0.009 | [1] 0.076 | [2] -0.153 | [3] 0.018 | [4] 0.075 | [5] -0.082 | [6] -0.048 | [7] 0.023 | [8] -0.064 | [9] -0.045 | IRAK-1-4 Inhibitor I 0.017 | ibrutinib 0.12 | [10] -0.073 | ralimetinib 0.006 | [11] 0.039 | [12] -0.036 | [13] -0.064 | pinometostat 0.084 | [14] -0.01

ANP32E (UniProt Q9BTT0)
Sequence of UniProt Q9BTT0 (Q9BTT0 whole entry, looked up): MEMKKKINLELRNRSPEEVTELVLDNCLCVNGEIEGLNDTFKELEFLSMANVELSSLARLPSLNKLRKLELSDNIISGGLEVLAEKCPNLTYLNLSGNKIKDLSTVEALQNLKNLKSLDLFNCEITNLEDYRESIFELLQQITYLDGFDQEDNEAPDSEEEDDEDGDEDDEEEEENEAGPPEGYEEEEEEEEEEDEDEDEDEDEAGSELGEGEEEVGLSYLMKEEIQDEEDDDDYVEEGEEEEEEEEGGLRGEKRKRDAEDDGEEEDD
inactive: erlotinib 0.211 | [1] 0.038 | [2] 0.114 | [3] -0.062 | [4] 0.027 | [5] -0.025 | [6] 0 | [7] -0.014 | [8] -0.026 | [9] -0.084 | IRAK-1-4 Inhibitor I 0.016 | ibrutinib 0.019 | [10] -0.128 | ralimetinib -0.035 | [11] -0.067 | [12] -0.181 | [13] -0.036 | pinometostat 0.028 | [14] 0.082 | [15] -0.214

BCAP29 isoform 2 (UniProt Q9UHQ4)
Sequence of UniProt Q9UHQ4 (Q9UHQ4 whole entry, looked up): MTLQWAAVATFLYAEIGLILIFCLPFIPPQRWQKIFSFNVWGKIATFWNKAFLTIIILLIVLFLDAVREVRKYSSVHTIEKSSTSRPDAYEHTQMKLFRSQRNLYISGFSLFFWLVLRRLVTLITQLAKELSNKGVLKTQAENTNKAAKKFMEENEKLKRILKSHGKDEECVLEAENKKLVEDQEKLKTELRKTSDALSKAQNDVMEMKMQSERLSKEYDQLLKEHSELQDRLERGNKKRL
inactive: erlotinib -0.02 | [1] 0.002 | [2] 0.077 | [3] 0.062 | [4] -0.026 | [5] 0.086 | [6] -0.034 | [7] 0.038 | [8] 0.062 | [9] -0.022 | IRAK-1-4 Inhibitor I 0.051 | ibrutinib -0.014 | [10] 0.011 | ralimetinib -0.094 | [11] 0.111 | [12] -0.106 | [13] 0.007 | pinometostat -0.012 | [14] 0.026 | [15] 0.052

ARL1 (UniProt P40616)
Sequence of UniProt P40616 (P40616 whole entry, looked up): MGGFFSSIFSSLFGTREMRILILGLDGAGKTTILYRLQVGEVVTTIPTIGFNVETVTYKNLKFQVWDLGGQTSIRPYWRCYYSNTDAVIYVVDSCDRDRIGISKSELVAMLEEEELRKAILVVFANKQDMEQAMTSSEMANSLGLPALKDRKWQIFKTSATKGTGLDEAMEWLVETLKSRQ
inactive: erlotinib 0.049 | [1] 0.063 | [2] 0.072 | [3] -0.091 | [4] 0.027 | [5] -0.028 | [6] 0.13 | [7] 0.084 | [8] -0.076 | [9] 0.055 | IRAK-1-4 Inhibitor I 0.007 | ibrutinib -0.031 | [10] -0.06 | ralimetinib 0.029 | [11] -0.09 | [12] 0.044 | [13] -0.049 | pinometostat -0.039 | [14] -0.065 | [15] 0.066

BCCIP isoform 2 (UniProt Q9P287)
Sequence of UniProt Q9P287 (Q9P287 whole entry, looked up): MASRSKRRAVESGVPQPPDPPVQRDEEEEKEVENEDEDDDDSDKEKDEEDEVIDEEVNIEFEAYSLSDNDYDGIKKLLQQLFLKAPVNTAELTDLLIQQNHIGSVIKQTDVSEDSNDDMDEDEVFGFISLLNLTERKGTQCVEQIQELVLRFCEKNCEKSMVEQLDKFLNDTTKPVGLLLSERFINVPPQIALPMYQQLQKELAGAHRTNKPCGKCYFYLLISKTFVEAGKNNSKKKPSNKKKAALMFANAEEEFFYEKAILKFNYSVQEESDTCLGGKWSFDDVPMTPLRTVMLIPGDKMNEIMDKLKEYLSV
inactive: erlotinib -0.1 | [1] 0.023 | [2] 0.027 | [3] 0.026 | [4] -0.025 | [5] 0.003 | [6] 0.012 | [7] -0.007 | [8] -0.002 | [9] 0.066 | IRAK-1-4 Inhibitor I 0.013 | ibrutinib -0.025 | [10] 0.008 | ralimetinib -0.048 | [11] 0.012 | [12] 0.008 | [13] -0.012 | pinometostat 0.029 | [14] -0.012 | [15] 0.077
